Data taken from PubChem BioAssay (Tox21).
Values joined by “and” are separate entries in the source; they are usually repeats but may differ in a detail not shown here. Equal values may be shown once. Inconclusive results are not listed. Where a call stands in place of a potency, no number is given. Some compounds were tested as several samples or in several runs, with calls that do not always agree. Active and inactive are the calls of the source. Unless noted, calls come from the whole dose curve; as a rule, active = well fitted curve in the direction sought with a large enough effect in the repeat runs; inconclusive = weak or mixed curves; inactive = no such curve, though single readings can be large; an effect the other way counts as inactive or inconclusive.

Assays:
[1] = qHTS assay to identify small molecule antagonists of the estrogen receptor alpha (ER-alpha) signaling pathway using the BG1 cell line in the presence of 0.1 nM 17-beta-estradiol - cell viability counter screen (AID 1259241); note: nearly all actives have a fitted effect of over 40% in size; note: potency is the fitted concentration of half-maximal effect
Outline: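 Following 5 days in phenol red-free medium with charcoal-stripped serum, VM7Luc4E2 cells received test compounds alongside 0.1 nM 17beta-estradiol (final) at 37C for 22 hr. Live cells were then quantified via protease-substrate fluorescence.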

[2] = qHTS assay to identify small molecule antagonists of the androgen receptor (AR) signaling pathway using the MDA cell line in the presence of 0.5 nM R1881 - cell viability counter screen (AID 1259242); note: nearly all actives have a fitted effect of over 45% in size; note: potency is the fitted concentration of half-maximal effect
Outline: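 Human breast carcinoma MDA-kb2 cells, cultured without CO2, receive compounds alongside 0.5 nM (final) R1881 agonist. After 16 hr at 37C, viability is taken as live-cell protease signal.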

[3] = target: Androgen receptor (Homo sapiens) (UniProt P10275); test: qHTS assay to identify small molecule antagonists of the androgen receptor (AR) signaling pathway using the MDA cell line in the presence of 0.5 nM R1881 (AID 1259243); note: nearly all actives have a fitted effect of over 50% in size; note: potency is the fitted concentration of half-maximal effect
Outline: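 Cells: MDA-kb2 (MMTV-luc). Stimulus: 0.5 nM R1881. Time: 16 hr, 37C, no CO2. Detection: ONE-Glo luminescence after 30 min at RT.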

[4] = target: Estrogen receptor (Homo sapiens) (UniProt P03372); test: qHTS assay to identify small molecule antagonists of the estrogen receptor alpha (ER-alpha) signaling pathway using the BG1 cell line in the presence of 0.1 nM 17-beta-estradiol (AID 1259244); note: nearly all actives have a fitted effect of over 50% in size; note: potency is the fitted concentration of half-maximal effect
Outline: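 Seeding of stripped-serum-adapted VM7Luc4E2 cells, 24 h attachment, compound transfer, then 0.1 nM final 17beta-estradiol; after 22 h incubation, ONE-Glo reagent and luminescence reading.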

[5] = qHTS assay to identify small molecule HDAC inhibitors (AID 1259364);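 note: wild-type HCT-116 cells with endogenous class I/II HDAC activity; top concentration of the series differs between compounds; nearly all actives have a fitted effect of over 45% in size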
Outline: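 After a 2 hr compound incubation (37C, 5% CO2), HCT-116 cells seeded at 1,500/well the day before received HDAC-Glo reagent; signal read as luminescence after 30 min at room temperature.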

[6] = qHTS assay to identify small molecule HDAC inhibitors - cell viability counter screen (AID 1259365); note: series mostly up to about 92 µM; nearly all actives have a fitted effect of over 50% in size
Outline: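 HCT-116 wild-type, overnight attachment; 2hr drug exposure, 37C; CellTiter-Glo luminescent ATP readout after 30min RT.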

[7] = qHTS assay to identify small molecule agonists of the sonic hedgehog signaling (Shh) pathway - cell viability counter screen (AID 1259366); note: nearly all actives have a fitted effect of over 50% in size; note: potency is the fitted concentration of half-maximal effect
Outline: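 Compounds in DMSO were pin-transferred onto 3T3 Gli1-Luc cells that had settled 4hr; plates then stood 24hr at 37C and 5% CO2. One hour before the end, CellTiter-Fluor was added and fluorescence recorded.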

[8] = qHTS assay to identify small molecule antagonists of the sonic hedgehog signaling (Shh) pathway - cell viability counter screen (AID 1259367); note: nearly all actives have a fitted effect of over 55% in size; note: potency is the fitted concentration of half-maximal effect
Outline: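 CellTiter-Fluor signal in conditioned medium-stimulated 3T3 Gli1-Luc cells, 23 hr compound exposure, 37C.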

[9] = qHTS assay to identify small molecule agonists of the sonic hedgehog signaling (Shh) pathway (AID 1259368; calls by dose curve;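 note: NIH/3T3-derived 3T3Gli1-Luc cells carrying a stable Gli1-driven firefly luciferase reporter; series mostly up to about 92 µM; nearly all actives have a fitted effect of over 15% in size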)
Outline: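 Stable NIH/3T3 Gli1-Luc reporter clone; 24 hr cpd exposure after a 4 hr settling period; luminescence endpoint.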

[10] = target: Estrogen receptor beta (Homo sapiens) (UniProt Q92731); test: qHTS assay to identify small molecule antagonists of the estrogen receptor beta (ER-beta) signaling pathway (AID 1259378; active = well fitted inhibition curve with a large enough effect in the signal ratio in the repeat runs, not every such curve was filed as active; the % refers to the signal ratio; note: potency is the fitted concentration of half-maximal effect)
Outline: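 Antagonist mode: compounds added to beta-lactamase reporter HEK293T ER-beta-UAS cells stimulated with E2 (1nM final), 16 hr at 37C. LiveBLAzer B/G FRET substrate, 2 hours room temperature, fluorescence read-out.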

[11] = qHTS assay to identify small molecule agonists of the androgen receptor (AR) signaling pathway in the presence of an antagonist - cell viability counter screen (AID 1259379); note: nearly all actives have a fitted effect of over 25% in size; note: potency is the fitted concentration of half-maximal effect
Outline: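 Counter screen for cell viability run in parallel with the AR agonist-mode luciferase assay. MDA-kb2 cells were co-treated with nilutamide (3.0uM final) and compounds, then incubated 16 hr at 37C, and CellTiter-Fluor fluorescence was measured.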

[12] = qHTS assay to identify small molecule agonists of the estrogen receptor beta (ER-beta) signaling pathway - cell viability counter screen (AID 1259380); note: nearly all actives have a fitted effect of over 30% in size; note: potency is the fitted concentration of half-maximal effect
Outline: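 In this qHTS counter screen, HEK293T cells carrying an ER-beta/UAS beta-lactamase reporter, grown in 2% charcoal-stripped FBS, received compound for 16 hr; ATP-based CellTiter-Glo luminescence was then read after 30 min at room temperature.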

[13] = target: Androgen receptor (Homo sapiens) (UniProt P10275); test: qHTS assay to identify small molecule agonists of the androgen receptor (AR) signaling pathway in the presence of an antagonist (AID 1259381; calls by dose curve; note: nearly all actives have a fitted effect of over 15% in size)
Outline: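 AR antagonist background: nilutamide 3.0uM final. Cell line: MDA-kb2, MMTV-driven luciferase, responsive to both AR and GR. Exposure 16hr, 37C, no CO2; ONE-Glo luminescence.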

[14] = qHTS assay to identify small molecule antagonists of the estrogen receptor beta (ER-beta) signaling pathway - cell viability counter screen (AID 1259382); note: nearly all actives have a fitted effect of over 55% in size; note: potency is the fitted concentration of half-maximal effect
Outline: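 HEK293T ER-beta-UAS-bla, 2% charcoal-stripped FBS; compounds + 1nM E2 16 hr 37C; CellTiter-Glo luminescence, 30 min RT.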

[15] = target: Estrogen receptor (Homo sapiens) (UniProt P03372); test: qHTS assay to identify small molecule agonists of the estrogen receptor alpha (ER-alpha) signaling pathway in the presence of an antagonist (AID 1259383; calls by dose curve; note: nearly all actives have a fitted effect of over 15% in size; note: potency is the fitted concentration of half-maximal effect; for activation: top concentration of the series differs between compounds)
Outline: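 ER-alpha agonism measured under antagonist challenge: 10.0nM ICI-182,780 (final) plus compound, 15 concentrations, 22hr, VM7Luc4E2 ERE-luciferase cells. Read by luminescence.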

[16] = qHTS assay to identify small molecule agonists or antagonists of the thyroid stimulating hormone receptor (TSHR) signaling pathway - wild type cell line counter screen (AID 1259384; calls by dose curve)
Outline: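 Counter screen in untransfected Hek293: compounds (15-point titration, triplicate) plus phosphodiesterase inhibitor Ro20-1724 added after 18 h plating; 30 min RT. Intracellular cAMP via competitive d2/cryptate immunoassay, 1 h incubation.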

[17] = target: Thyrotropin receptor (Homo sapiens) (UniProt P16473); test: qHTS assay to identify small molecule antagonists of the thyroid stimulating hormone receptor (TSHR) signaling pathway (AID 1259385; calls by dose curve; note: nearly all actives have a fitted effect of over 20% in size)
Outline: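 Antagonist mode: compound-treated TSHR-expressing HEK293 cells were stimulated with 1.5 ng/mL TSH (final) in presence of Ro20-1724 for 30 min at RT. HTRF cAMP detection after 1 h; each compound tested at 15 concentrations, triplicate.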

[18] = qHTS assay to identify small molecule antagonists of the sonic hedgehog signaling (Shh) pathway (AID 1259369; calls by dose curve; note: nearly all actives have a fitted effect of over 45% in size; note: potency is the fitted concentration of half-maximal effect)
Outline: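 Gli1 transcriptional reporter (firefly Luc) in NIH/3T3 background, conditioned-medium activated. 24hr exposure, luminescence endpoint.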

[19] = target: Estrogen receptor beta (Homo sapiens) (UniProt Q92731); test: qHTS assay to identify small molecule agonists of the estrogen receptor beta (ER-beta) signaling pathway (AID 1259377; active = well fitted activation curve with a large enough effect in the signal ratio in the repeat runs, not every such curve was filed as active; the % refers to the signal ratio; note: potency is the fitted concentration of half-maximal effect)
Outline: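 qHTS in ER-beta-UAS-bla HEK293T cells: 6 hr settling, then 16 hr compound at 37C, then LiveBLAzer substrate 2 h at RT before fluorescence reading.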

[20] = qHTS assay to identify small molecule phospholipidosis (PLD) inducers (AID 1259344; active = well fitted curve in the direction sought with a large enough effect; an effect the other way counts as inactive or inconclusive)
Outline: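 Accumulated phospholipid, stained red by LipidTOX during 24 h compound treatment of HepG2 cells at 37 C, is quantified from images as pit number and intensity, normalised per cell using Hoechst-stained nuclei.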

Chain of Thyrotropin receptor (Homo sapiens) (P16473 whole entry, looked up): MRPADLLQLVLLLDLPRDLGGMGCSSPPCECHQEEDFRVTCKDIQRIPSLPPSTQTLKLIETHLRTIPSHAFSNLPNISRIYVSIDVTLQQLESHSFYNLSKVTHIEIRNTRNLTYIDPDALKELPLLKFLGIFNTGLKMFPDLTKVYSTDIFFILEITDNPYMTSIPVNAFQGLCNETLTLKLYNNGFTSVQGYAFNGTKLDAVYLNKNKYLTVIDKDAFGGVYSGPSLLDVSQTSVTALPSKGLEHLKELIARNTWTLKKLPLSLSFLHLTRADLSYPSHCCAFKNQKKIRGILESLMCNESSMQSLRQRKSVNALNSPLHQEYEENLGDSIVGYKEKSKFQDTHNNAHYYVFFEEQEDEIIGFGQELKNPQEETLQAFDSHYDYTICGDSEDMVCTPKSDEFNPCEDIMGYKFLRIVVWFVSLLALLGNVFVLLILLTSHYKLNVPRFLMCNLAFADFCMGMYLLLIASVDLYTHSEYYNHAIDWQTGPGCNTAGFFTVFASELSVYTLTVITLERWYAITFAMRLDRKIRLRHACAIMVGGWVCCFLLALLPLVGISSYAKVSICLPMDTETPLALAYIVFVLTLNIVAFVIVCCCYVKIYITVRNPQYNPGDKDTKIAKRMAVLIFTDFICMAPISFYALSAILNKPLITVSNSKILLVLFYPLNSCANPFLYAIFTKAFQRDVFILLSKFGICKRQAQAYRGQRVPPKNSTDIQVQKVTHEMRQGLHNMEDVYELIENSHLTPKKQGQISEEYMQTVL
Chain of Estrogen receptor beta (Homo sapiens) (Q92731 whole entry, looked up): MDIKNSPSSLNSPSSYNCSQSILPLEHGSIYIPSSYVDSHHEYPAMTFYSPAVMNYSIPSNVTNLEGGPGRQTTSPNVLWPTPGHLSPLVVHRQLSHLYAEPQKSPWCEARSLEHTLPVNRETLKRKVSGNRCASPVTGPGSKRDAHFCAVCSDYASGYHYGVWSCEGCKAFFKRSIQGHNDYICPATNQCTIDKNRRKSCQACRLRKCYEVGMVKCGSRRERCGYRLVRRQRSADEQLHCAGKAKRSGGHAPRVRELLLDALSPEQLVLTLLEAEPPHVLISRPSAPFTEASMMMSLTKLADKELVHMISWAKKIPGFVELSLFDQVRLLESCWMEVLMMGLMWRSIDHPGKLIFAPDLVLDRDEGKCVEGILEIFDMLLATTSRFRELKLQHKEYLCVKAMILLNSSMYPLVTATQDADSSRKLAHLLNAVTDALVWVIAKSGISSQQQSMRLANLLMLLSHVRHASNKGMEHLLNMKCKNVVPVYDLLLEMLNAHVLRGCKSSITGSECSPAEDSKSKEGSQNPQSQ
Chain of Androgen receptor (Homo sapiens) (P10275 whole entry, looked up): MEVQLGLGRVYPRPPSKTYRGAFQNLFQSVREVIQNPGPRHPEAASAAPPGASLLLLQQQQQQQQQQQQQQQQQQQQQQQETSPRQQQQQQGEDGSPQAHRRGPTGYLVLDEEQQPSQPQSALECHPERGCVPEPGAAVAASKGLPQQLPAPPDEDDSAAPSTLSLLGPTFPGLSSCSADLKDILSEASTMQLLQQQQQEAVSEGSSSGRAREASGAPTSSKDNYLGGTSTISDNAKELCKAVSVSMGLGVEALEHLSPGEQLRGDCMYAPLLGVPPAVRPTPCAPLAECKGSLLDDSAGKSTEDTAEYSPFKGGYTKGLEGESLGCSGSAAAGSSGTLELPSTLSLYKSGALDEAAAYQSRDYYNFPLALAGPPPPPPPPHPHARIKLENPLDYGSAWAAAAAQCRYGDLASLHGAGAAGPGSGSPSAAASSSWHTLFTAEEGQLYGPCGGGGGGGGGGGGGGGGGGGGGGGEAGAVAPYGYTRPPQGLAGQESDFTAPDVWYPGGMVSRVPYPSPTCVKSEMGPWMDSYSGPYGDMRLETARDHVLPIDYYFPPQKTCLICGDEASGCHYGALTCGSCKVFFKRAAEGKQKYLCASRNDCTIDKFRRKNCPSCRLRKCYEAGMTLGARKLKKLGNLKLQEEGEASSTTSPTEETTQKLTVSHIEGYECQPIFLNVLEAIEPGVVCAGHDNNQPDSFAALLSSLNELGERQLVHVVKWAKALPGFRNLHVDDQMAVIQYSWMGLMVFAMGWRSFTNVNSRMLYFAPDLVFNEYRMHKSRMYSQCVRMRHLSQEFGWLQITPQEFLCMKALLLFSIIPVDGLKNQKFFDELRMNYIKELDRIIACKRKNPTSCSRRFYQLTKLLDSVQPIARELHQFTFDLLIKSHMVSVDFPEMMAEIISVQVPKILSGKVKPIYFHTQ
Chain of Estrogen receptor (Homo sapiens) (P03372 whole entry, looked up): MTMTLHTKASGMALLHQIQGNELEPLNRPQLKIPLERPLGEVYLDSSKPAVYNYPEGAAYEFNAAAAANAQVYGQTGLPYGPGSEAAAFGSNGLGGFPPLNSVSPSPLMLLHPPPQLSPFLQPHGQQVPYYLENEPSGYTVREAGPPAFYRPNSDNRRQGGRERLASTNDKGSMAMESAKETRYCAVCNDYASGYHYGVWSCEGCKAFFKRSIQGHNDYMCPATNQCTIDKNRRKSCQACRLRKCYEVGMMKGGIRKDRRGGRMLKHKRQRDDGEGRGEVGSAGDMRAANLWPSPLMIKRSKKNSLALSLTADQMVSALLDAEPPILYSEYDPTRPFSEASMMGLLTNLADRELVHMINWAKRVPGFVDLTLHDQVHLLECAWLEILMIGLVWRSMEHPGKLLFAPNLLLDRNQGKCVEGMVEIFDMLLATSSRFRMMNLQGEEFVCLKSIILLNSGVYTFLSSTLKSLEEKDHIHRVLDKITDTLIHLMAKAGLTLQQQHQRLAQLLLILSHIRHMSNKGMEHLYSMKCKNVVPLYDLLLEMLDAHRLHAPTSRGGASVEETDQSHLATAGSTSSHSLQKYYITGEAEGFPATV

Compound | Potency [1] | Potency [2] | Potency [3] | Potency [4] | Potency [5] | Potency [6] | Potency [7] | Potency [8] | Potency [9] | Potency [10] | Potency [11] | Potency [12] | Potency [13] | Potency [14] | Potency [15] | outcome [16] | Potency [17] | Potency [18] | Potency [19] | Potency [20]
CCOC(=O)c1nc(C(Cl)(Cl)Cl)n(-c2ccc(Cl)cc2Cl)n1 | inactive | inactive | 61.1 µM (active) | inactive | inactive | inactive | inactive | 61.1 µM (active) | inactive | 54.5 µM (active) | inactive | 54.5 µM (active) | inactive | 61.1 µM (active) | inactive | inactive | inactive |  |  | 
C=CC(=O)OCC(CO)(COC(=O)C=C)COC(=O)C=C | 15.4 µM (active) and 48.6 µM (active) | 10.9 µM (active) and 27.3 µM (active) | 5.46 µM (active) and 12.2 µM (active) | 13.7 µM (active) | inactive |  | 4.34 µM (active) and 10.9 µM (active) | 3.87 µM (active) and 8.63 µM (active) | inactive |  | 19.4 µM (active) and 24.3 µM (active) | 13.7 µM (active) and 19.3 µM (active) | inactive | 19.4 µM (active) and 19.3 µM (active) | inactive | inactive | inactive | 1.54 µM (active) and 3.86 µM (active) |  | 
O=C(c1ccc(O)cc1O)c1ccc(O)cc1O | inactive | inactive | 3.07 µM (active) and 3.06 µM (active) | inactive |  | inactive | inactive |  | inactive |  | inactive | inactive |  |  | 9.7 µM (active) and 7.7 µM (active) | inactive | inactive | 17.2 µM (active) and 24.3 µM (active) | 8.64 µM (active) and 7.7 µM (active) | 
CC(C)=CCOc1ccc(/C=C/C(=O)c2ccc(OCC=C(C)C)cc2OCC(=O)O)cc1 | inactive | inactive | inactive | inactive | inactive | inactive | inactive | inactive | inactive |  | inactive | 5.96 µM (active) | inactive |  | inactive | inactive | inactive | inactive |  | inactive
Nc1cc(C(F)(F)F)ccc1S | inactive | inactive | inactive | inactive | inactive | inactive |  |  | inactive |  | inactive | 21.1 µM (active) | inactive |  | inactive |  |  | 13.3 µM (active) | inactive | 
CC[C@H](c1ccc(O)cc1)[C@@H](CC)c1ccc(O)cc1 | inactive | inactive | 15.4 µM (active) and 26.6 µM (active) | 48.6 µM (active) | inactive | inactive | 54.5 µM (active) and inactive | 48.6 µM (active) and inactive | inactive |  | inactive | 48.6 µM (active) and inactive | inactive | inactive | 4.3 nM (active) and 8.4 nM (active) |  |  | 7.7 µM (active) | 1.1 nM (active) | inactive
CCCCCCCCCCCCCCCC(=O)OC[C@H](O)[C@H]1OC(=O)C(O)=C1O | inactive | inactive | inactive | inactive | inactive | inactive | inactive | inactive | inactive |  | inactive | 43.3 µM (active) | inactive |  | inactive | inactive | inactive | inactive |  | inactive
